We go through 30 molecules from PubChem BioAssay AID492956 (The Scripps Research Institute Molecular Screening Center, 2010).

A word on the inhibition: it is the relative decrease from the control value, in per cent.

Hit rate of the full screen: of about 340,000 compounds, about 3,300 (0.97%) were called active. The list comes from a sample in which actives are over-represented; it also holds similar structures and randomly drawn compounds. Unmarked numbers belong to inactive results.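 Rule for the calls: active = inhibition above the mean over all tested compounds plus 3 SD (cut at about 30% in these data); inactive = the rest.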

This assay addresses Platelet-activating factor acetylhydrolase 2, cytoplasmic (Homo sapiens) (UniProt Q99487). As to the kind of experiment: PAFAH2 enzyme inhibitors, primary screen, biochemical, fluorescence polarization, human (AID 492956).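 Note: inhibitors block probe labeling of enzyme so polarization drops; 0% = enzyme with DMSO and 100% = wells lacking PAFAH2 protein.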 The note with it: recombinant PAFAH2, FP-rhodamine activity probe, at 3.39 µM, stronger effect = higher value. A general note: In fluorescence polarisation assays a small probe gives low polarisation when free and higher when bound to something large.
As for `O=C(COC(=O)c1ccccc1)Nc1ccc(Cl)cc1C(=O)c1ccccc1`, the inhibition is 45% (active).
To `CCc1nc2ccccc2c(=O)n1-c1cccc(OC)c1` belongs 0.9%; to `O=C1NC(=O)N(c2ccc(F)cc2)C(=O)/C1=C/c1ccc2c(c1)CCCN2Cc1ccccc1`, 6.73%; to `C[C@]12CCCCC1=CC(=O)C1C2CC[C@@]2(C)C1C[C@@H](F)[C@@H]2O` (stereo not given in full), 2.89%.
To `O=C(CCNS(=O)(=O)c1ccccc1)Nc1ccc(Cl)cc1C(=O)c1ccccc1` belongs -0.4%; to `NCCc1ccc(S(=O)(=O)F)cc1`, 86% (active).
With `COc1ccc(-n2c(-c3ccccc3)nc3ccccc3c2=O)cc1`, the inhibition was -4.87%.
As for `CC12CCC3C(CCC4CC(=O)CCC43C)C1CC(=NO)C2=O` (stereo not given), the inhibition was 5.08%.
As for `Cc1ccc(S(=O)(=O)N(C)c2ccc(C(=O)NCC3(N(C)C)CCCCC3)cc2)cc1`, the inhibition is -2.88%.
The same measure for `COc1ccc(N2C(=O)/C(=C/c3ccco3)C(=O)NC2=S)cc1`: 59.1% (active); for `N=c1ccccn1Cc1ccccc1`: 1.19%; for `CN1CCN(C(=S)SCC(=O)Nc2ccc(Cl)cc2C(=O)c2ccccc2)CC1`: 5.69%.
The same measure for `CCN1CCN(c2nc3c(c(=O)[nH]2)CCC3)CC1`: 1.82%; for `COc1ccccc1N=C1SCCCN1C`: 5.93%.
Regarding `CCN(CC)C(=O)Oc1ccc(NC(=O)N2CCOCC2)cc1`, the inhibition is 6.33%.
The same measure for `O=C1NC(=O)N(c2ccccc2)C(=O)/C1=C/c1ccc([N+](=O)[O-])s1`: 38.4% (active); for `O=C(N/N=C/c1c(O)n(C2CC2)c(=S)[nH]c1=O)c1ccccc1Cl`: -27.8%.
To `CCN1CCN(c2ccc([N+](=O)[O-])cc2C#N)CC1` belongs 9.87%; to `CC12CCC(O)CC1CCC1C2CCC2(C)C(C(=O)CC(O)C(F)(F)F)CCC12` (stereo not given), 2.7%; to `COc1ccc2[nH]c3c(c2c1)CCN[C@H]3C`, -4.46%.
With `CC(C)c1ccc(-n2c(O)c(/C=N/N3CCOCC3)c(=O)[nH]c2=S)cc1`, the inhibition was -8.3%.
To `C=CCN1C(=O)NC(=O)/C(=C/c2ccc(OCC(=O)Nc3ccc(C)cc3)cc2)C1=O` belongs 5.48%; to `Cc1cccc(N2C(=O)NC(=O)/C(=C\c3cnn(-c4ccccc4)c3)C2=O)c1`, 38.8% (active).
To `CC(C)CN1CCN(Cc2ccccc2C(F)(F)F)CC1CCO` (stereo not given) belongs 4.28%; to `O=C(Cn1c(=O)n(CC2CS2)c2ccccc21)N1CCCCC1` (stereo not given), -1.23%; to `COc1ccc(C(=O)C2CCCN(Cc3ccc(C)s3)C2)cc1OC` (stereo not given), 1.55%.
With `Cc1c(C(=O)O)cccc1-n1c(C)cc(/C=C2\C(=O)NC(=O)N(c3ccc4c(c3)OCO4)C2=O)c1C`, the inhibition is 14.2%.
Regarding `COc1cccc(N2C(=O)NC(=O)/C(=C\c3cn(C)c4ccccc34)C2=O)c1`, the inhibition is 53% (active).
As for `CC(Cc1cccs1)NCc1ccc(Cl)cc1` (stereo not given), the inhibition was 4.46%.
On to `Cc1ccnc(-n2c(C)cc(/C=C3\C(=O)NC(=S)N(C)C3=O)c2C)c1`, for which the inhibition was -2.99%.
